Data published in publication PMC7862700, “An all-to-all approach to the identification of sequence-specific readers for epigenetic DNA modifications on cytosine”.

Legend:
Experiment in all cases: DAPPL (digital affinity profiling via proximity ligation, sequencing); 10 mM Tris-HCl pH 7.5, 50 mM NaCl, 1 mM DTT, 4% glycerol, room temperature, 30 min; GST-TFs on glutathione beads, 16-mer random dsDNA library, 0.1% formaldehyde crosslink after washing; high values mean tight binding
Details in all cases: protein: recombinant; tags: N-terminal GST; dsDNA, one strand shown
[1] = target: T1, ELK1 (Homo sapiens, UniProt P19419 1-428)
T1 sequence: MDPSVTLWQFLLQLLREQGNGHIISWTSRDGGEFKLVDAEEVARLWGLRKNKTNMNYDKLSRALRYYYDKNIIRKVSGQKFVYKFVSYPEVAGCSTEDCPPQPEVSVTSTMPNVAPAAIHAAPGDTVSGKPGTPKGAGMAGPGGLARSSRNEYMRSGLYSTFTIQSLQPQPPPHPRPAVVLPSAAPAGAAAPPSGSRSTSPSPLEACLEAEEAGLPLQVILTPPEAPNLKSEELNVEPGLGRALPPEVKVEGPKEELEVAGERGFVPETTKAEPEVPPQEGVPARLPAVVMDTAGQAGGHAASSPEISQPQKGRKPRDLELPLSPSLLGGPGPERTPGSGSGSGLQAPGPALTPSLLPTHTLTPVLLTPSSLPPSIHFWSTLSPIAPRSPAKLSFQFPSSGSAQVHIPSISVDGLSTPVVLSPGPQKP
Procedure, shortened: (§1)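 Binding signal is each hexamer's read frequency for a factor divided by its frequency in the tag-only sample. The factors were GST-fused human transcription factors from yeast, captured on glutathione beads, DNA-barcoded and pooled with that sample. Pools were incubated with 200 nmole of a random double-stranded 16-mer DNA library in Tris/NaCl/DTT/glycerol buffer at room temperature for 30 min, then washed, crosslinked with 0.1% formaldehyde, proximity-ligated with BsaI/T4 ligase (1 h, 37 °C), PCR-amplified and sequenced on an Illumina NextSeq500.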

[2] = target: ELF1 (Homo sapiens, UniProt P32519 1-619)
ELF1, sequence (P32519 whole entry): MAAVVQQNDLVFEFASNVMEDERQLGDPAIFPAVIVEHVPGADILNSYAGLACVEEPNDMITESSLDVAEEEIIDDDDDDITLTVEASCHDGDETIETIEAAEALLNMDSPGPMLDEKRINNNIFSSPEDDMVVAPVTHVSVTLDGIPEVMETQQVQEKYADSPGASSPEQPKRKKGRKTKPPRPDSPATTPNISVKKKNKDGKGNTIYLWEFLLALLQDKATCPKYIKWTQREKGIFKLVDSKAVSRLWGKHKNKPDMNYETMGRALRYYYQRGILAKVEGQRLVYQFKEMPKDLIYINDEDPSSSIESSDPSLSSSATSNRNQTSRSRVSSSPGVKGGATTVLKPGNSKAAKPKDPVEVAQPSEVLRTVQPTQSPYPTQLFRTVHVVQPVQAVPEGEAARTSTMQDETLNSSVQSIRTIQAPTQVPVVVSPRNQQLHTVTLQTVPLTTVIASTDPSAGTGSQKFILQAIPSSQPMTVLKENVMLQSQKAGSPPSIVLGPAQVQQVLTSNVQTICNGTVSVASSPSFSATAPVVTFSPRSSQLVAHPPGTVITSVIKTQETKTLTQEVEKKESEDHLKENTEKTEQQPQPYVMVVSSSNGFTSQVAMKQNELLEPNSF
Procedure, shortened: as §1

[3] = target: T2, EHF (Homo sapiens, UniProt Q9NZC4 1-300)
T2 sequence: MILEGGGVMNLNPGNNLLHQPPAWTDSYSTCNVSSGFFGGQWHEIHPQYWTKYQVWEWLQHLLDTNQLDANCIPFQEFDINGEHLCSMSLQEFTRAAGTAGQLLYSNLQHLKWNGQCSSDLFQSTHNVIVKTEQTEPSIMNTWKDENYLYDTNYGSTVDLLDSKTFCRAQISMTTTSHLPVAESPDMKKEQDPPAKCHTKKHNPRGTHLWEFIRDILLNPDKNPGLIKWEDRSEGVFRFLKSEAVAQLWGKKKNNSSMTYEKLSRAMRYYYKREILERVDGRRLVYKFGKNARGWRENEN
Procedure, shortened: as §1

[4] = target: T3, FEV (Homo sapiens, UniProt Q99581 1-238)
T3 sequence: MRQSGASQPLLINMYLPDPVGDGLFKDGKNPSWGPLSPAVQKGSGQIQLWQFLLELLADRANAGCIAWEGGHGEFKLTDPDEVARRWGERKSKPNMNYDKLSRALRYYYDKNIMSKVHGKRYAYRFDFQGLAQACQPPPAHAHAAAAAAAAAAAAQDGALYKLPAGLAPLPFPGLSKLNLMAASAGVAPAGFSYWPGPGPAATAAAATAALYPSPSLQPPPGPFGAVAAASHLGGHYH
Procedure, shortened: as §1

[5] = target: ETV5 (Homo sapiens, UniProt P41161 1-510)
ETV5, sequence (P41161 whole entry): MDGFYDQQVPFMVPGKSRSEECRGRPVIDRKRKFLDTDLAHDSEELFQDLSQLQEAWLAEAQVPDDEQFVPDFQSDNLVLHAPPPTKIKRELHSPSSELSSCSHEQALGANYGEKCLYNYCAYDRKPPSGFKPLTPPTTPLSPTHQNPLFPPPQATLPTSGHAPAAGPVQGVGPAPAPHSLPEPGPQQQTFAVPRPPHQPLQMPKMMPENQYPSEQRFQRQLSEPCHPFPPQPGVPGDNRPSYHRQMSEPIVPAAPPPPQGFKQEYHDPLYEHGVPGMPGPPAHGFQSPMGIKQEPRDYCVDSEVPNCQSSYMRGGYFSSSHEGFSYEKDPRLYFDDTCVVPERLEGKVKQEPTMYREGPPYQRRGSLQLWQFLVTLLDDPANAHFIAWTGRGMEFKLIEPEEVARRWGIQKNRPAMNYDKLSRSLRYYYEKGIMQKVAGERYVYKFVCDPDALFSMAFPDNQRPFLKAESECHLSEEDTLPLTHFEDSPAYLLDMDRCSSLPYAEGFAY
Procedure, shortened: as §1

[6] = target: T4, ELK4 (Homo sapiens, UniProt P28324-2 1-405)
T4 sequence: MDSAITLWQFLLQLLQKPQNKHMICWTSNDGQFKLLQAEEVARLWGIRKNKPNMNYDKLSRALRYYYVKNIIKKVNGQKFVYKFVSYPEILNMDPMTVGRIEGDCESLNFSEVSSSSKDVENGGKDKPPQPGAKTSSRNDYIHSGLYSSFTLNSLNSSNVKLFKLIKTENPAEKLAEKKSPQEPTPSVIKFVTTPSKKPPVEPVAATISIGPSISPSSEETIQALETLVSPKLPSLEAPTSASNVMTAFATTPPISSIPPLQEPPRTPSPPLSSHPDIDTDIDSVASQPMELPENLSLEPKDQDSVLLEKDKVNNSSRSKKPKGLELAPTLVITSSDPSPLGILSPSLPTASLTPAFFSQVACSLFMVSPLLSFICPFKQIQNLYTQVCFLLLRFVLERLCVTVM
Procedure, shortened: as §1

[7] = target: T5, ETV2 (Homo sapiens, UniProt O00321 1-342)
T5 sequence: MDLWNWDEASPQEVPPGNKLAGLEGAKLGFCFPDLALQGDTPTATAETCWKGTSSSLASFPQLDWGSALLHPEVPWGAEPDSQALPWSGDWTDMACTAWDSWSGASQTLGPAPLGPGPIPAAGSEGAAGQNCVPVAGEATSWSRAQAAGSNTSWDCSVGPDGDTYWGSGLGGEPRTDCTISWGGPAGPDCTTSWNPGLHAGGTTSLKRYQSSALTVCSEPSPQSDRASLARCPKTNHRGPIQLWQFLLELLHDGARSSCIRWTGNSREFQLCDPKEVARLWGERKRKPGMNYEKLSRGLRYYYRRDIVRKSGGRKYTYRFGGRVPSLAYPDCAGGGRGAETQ
Procedure, shortened: as §1

[8] = target: T6, ERF (Homo sapiens, UniProt P50548 1-548)
T6 sequence: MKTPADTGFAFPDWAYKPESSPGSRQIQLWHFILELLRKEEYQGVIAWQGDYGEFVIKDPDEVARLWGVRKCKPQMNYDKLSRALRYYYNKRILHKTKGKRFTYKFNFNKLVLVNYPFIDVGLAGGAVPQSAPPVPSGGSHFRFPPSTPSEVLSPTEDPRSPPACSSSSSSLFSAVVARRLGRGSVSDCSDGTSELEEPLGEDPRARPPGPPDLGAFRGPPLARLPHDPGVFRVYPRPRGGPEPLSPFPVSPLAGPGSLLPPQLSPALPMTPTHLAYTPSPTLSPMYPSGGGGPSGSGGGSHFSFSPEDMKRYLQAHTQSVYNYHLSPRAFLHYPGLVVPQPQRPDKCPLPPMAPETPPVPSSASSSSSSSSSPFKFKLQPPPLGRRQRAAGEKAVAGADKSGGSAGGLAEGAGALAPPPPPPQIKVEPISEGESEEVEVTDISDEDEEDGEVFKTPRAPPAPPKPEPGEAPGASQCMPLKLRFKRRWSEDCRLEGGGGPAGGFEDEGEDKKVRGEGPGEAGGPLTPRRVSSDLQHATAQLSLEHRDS
Procedure, shortened: as §1

[9] = target: T7, ETV7 (Homo sapiens, UniProt Q9Y603 1-341)
T7 sequence: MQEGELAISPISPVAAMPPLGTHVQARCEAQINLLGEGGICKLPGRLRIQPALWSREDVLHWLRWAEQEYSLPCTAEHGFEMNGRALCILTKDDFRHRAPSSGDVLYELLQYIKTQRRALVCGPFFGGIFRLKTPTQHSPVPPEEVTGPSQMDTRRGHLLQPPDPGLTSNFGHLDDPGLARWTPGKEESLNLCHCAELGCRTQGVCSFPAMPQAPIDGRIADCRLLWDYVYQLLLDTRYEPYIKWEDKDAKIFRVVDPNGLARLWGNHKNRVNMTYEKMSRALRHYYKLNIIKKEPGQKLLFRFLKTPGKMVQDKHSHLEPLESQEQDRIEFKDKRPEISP
Procedure, shortened: as §1

[10] = target: T8, ETV3 (Homo sapiens, UniProt P41162-2 1-143)
T8 sequence: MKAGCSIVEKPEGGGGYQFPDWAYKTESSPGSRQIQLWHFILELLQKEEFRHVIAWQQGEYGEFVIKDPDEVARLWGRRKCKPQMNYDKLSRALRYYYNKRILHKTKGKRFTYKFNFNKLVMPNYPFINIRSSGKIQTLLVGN
Procedure, shortened: as §1

[11] = target: T9, ERG (Homo sapiens, UniProt P11308 1-479)
T9 sequence: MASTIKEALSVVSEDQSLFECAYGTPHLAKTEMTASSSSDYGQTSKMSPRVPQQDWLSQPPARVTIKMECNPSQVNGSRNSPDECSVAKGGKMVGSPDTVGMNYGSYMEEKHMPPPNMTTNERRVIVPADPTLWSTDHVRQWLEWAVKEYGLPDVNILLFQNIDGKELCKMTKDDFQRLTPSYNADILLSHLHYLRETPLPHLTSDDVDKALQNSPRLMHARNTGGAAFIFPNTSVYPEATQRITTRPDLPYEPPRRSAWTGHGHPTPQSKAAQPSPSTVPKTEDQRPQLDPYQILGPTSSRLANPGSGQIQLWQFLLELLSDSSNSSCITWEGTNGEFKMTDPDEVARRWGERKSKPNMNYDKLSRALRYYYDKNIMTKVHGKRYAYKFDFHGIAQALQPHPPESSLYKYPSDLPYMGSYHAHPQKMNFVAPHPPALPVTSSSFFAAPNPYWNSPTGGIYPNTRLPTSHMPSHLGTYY
Procedure, shortened: as §1

[12] = target: SPIB (Homo sapiens, UniProt Q01892 1-262)
SPIB, sequence (Q01892 whole entry): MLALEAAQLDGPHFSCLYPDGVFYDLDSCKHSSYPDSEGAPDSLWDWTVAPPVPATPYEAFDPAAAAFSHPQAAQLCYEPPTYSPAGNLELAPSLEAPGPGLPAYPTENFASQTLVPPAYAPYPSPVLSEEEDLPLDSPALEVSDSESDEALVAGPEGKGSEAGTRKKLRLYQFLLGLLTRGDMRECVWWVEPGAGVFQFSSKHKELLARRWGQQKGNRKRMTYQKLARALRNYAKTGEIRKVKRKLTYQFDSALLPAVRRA
Procedure, shortened: as §1

[13] = target: T10, ELF3 (Homo sapiens, UniProt P78545 1-371)
T10 sequence: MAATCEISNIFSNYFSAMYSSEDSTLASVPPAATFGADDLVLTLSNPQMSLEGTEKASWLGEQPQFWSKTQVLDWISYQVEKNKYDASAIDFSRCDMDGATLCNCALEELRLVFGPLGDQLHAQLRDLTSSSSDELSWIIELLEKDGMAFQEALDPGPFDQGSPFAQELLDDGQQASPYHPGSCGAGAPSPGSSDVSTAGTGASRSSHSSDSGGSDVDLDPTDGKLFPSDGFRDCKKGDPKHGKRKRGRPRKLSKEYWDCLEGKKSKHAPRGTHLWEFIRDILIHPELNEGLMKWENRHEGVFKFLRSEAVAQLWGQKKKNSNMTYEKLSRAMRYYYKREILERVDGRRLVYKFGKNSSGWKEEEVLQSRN
Procedure, shortened: as §1

[14] = target: T11, ETV3L (Homo sapiens, UniProt Q6ZN32 1-361)
T11 sequence: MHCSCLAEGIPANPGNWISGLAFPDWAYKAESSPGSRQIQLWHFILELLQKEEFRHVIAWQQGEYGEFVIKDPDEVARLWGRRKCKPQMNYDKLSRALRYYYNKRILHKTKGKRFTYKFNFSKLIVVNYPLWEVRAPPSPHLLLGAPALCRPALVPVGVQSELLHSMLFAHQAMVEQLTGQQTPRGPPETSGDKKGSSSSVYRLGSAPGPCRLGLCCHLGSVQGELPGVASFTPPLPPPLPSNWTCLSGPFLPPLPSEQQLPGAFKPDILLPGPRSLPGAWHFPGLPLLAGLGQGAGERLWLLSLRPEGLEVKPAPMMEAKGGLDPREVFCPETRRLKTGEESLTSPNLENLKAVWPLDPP
Procedure, shortened: as §1

[15] = target: T12, ETS2 (Homo sapiens, UniProt P15036 1-469)
T12 sequence: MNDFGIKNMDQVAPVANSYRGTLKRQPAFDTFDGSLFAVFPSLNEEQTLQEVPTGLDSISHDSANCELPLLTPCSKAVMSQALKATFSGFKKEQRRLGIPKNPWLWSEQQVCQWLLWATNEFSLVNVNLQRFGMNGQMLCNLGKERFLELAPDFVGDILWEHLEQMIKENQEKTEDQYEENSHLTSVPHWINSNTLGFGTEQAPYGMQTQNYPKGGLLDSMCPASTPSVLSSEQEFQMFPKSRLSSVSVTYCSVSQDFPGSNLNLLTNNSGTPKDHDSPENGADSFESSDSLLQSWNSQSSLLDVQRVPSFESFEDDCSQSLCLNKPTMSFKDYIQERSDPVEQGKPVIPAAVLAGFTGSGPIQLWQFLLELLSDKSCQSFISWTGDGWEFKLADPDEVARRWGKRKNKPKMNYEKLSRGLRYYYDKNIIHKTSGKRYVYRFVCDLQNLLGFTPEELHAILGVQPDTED
Procedure, shortened: as §1

[16] = target: T13, SPDEF (Homo sapiens, UniProt O95238 1-335)
T13 sequence: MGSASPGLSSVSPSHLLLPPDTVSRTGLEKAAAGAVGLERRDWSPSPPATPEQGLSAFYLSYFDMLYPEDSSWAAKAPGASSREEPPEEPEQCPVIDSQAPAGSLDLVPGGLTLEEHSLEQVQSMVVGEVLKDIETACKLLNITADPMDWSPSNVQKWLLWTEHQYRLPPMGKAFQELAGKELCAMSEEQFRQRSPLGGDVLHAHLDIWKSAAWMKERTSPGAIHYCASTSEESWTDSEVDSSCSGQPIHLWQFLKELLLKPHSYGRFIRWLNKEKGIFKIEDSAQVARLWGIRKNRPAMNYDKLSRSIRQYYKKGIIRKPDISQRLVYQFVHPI
Procedure, shortened: as §1

[17] = target: ETV6 (Homo sapiens, UniProt P41212 1-452)
ETV6, sequence (P41212 whole entry): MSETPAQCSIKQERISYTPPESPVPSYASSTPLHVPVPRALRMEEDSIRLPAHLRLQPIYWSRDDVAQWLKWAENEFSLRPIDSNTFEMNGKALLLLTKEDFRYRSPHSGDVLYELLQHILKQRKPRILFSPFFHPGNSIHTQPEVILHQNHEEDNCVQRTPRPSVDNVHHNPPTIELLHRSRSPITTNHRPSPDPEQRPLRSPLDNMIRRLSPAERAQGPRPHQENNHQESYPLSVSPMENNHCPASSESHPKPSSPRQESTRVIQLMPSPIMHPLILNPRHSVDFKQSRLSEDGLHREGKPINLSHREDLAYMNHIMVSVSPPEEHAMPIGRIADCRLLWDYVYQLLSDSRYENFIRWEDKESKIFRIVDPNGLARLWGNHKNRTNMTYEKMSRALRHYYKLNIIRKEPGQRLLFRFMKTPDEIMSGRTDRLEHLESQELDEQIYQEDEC
Procedure, shortened: as §1

Row | Sequence | binding signal [1] | binding signal [2] | binding signal [3] | binding signal [4] | binding signal [5] | binding signal [6] | binding signal [7] | binding signal [8] | binding signal [9] | binding signal [10] | binding signal [11] | binding signal [12] | binding signal [13] | binding signal [14] | binding signal [15] | binding signal [16] | binding signal [17]
1 | GCTAAC | 1.1 fold enrichment (6-mer frequency, TF over GST control) | 1.04 fold enrichment (6-mer frequency, TF over GST control) | 1.03 fold enrichment (6-mer frequency, TF over GST control) | 1.03 fold enrichment (6-mer frequency, TF over GST control) | 1.06 fold enrichment (6-mer frequency, TF over GST control) | 1.05 fold enrichment (6-mer frequency, TF over GST control) | 1.07 fold enrichment (6-mer frequency, TF over GST control) | 1.03 fold enrichment (6-mer frequency, TF over GST control) | 1.09 fold enrichment (6-mer frequency, TF over GST control) | 1 fold enrichment (6-mer frequency, TF over GST control) | – | – | – | – | – | – | –
2 | TGGCTG | – | 1.06 fold enrichment (6-mer frequency, TF over GST control) | 1.23 fold enrichment (6-mer frequency, TF over GST control) | 1.04 fold enrichment (6-mer frequency, TF over GST control) | 1.08 fold enrichment (6-mer frequency, TF over GST control) | 1.24 fold enrichment (6-mer frequency, TF over GST control) | 1.26 fold enrichment (6-mer frequency, TF over GST control) | 1.17 fold enrichment (6-mer frequency, TF over GST control) | 1.07 fold enrichment (6-mer frequency, TF over GST control) | 1 fold enrichment (6-mer frequency, TF over GST control) | 1.04 fold enrichment (6-mer frequency, TF over GST control) | 1.01 fold enrichment (6-mer frequency, TF over GST control) | 1 fold enrichment (6-mer frequency, TF over GST control) | 1.09 fold enrichment (6-mer frequency, TF over GST control) | 1.05 fold enrichment (6-mer frequency, TF over GST control) | 1.01 fold enrichment (6-mer frequency, TF over GST control) | 1.02 fold enrichment (6-mer frequency, TF over GST control)
